Data reported in PubChem BioAssay AID602314 (ICCB-Longwood Screening Facility, Harvard Medical School, 2012).
About 110 (0.13%) of roughly 84,000 compounds were called active. Cut-off read from the data, not from the text of the source: active = inhibition above about 30% (passing the limit was not always enough); inactive = the rest. This excerpt belongs to a sample that is enriched for actives.

Tested on: MgrA (MarR family transcriptional regulator), Staphylococcus aureus Newman
Assay: S. aureus MgrA activity modulators, primary screen, biochemical, S. aureus Newman, fluorescence polarization (AID 602314);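 note: 0% = protein plus DNA without compound and 100% = DNA alone without protein; higher means less MgrA bound to DNA so lower polarization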
Details: MgrA-DNA binding, hits give high values, concentration not given here

| Compound | inhibition |
| --- | --- |
| Cn1c([O-])c([N+](C)(C)C)c(=O)n(C)c1=O | 0.5% (inactive) |
| CCn1cc(C=C(C#N)C#N)c2ccccc21 | -2.65% (inactive) |
| NC1=C(C(=O)OCc2ccccc2)C2(C(=O)Nc3ccc(Br)cc32)c2c(c3ccccc3oc2=O)O1 (stereo not given) | -0.3% (inactive) |
| CCN1C(=O)/C(=C/C=C/c2ccco2)C(=O)NC1=S | 66.7% (active) |
| COc1cccc(N2C(=O)/C(=C/c3ccsc3)C(=O)NC2=S)c1 | 18.1% (inactive) |
| O=C1CSC(c2ccccc2)c2c(-c3ccccc3)nn(-c3ccccc3)c2N1 (stereo not given) | -0.55% (inactive) |
| O=C1CC(c2cccc(Br)c2)c2c(c3ccccc3oc2=O)O1 (stereo not given) | 13.6% (inactive) |
| CCN(CC)P1(=S)OC(C)(C)CC1(C)O (stereo not given) | 0.3% (inactive) |
| CN1CCc2c(c(S)[nH]c(=S)c2C#N)C1 | 77.6% (active) |
| O=C1NC(=O)C(C2(C3C(=O)NC(=O)NC3=O)C(=O)Nc3ccccc32)C(=O)N1 | 1.5% (inactive) |
